Screening data deposited in PubChem by several laboratories.
Only some compounds are listed: those with a hit (about 27% of all), similar ones and a draw of the others.
Cav3 T inh – Cav3.2 calcium influx blockers – cell-based, Fluo-4 calcium fluorescence, FDSS, MLSMR library, primary screen | Cav3.2-expressing cells; stronger effect = lower value | B-score at 10 µM | hit rate 4% among 100,000;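 active = single-dose well whose peak fluorescence ratio is a statistical outlier from its plate by either plate-standardised score or position-corrected B-score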
Target sequence (O95180 whole entry, looked up): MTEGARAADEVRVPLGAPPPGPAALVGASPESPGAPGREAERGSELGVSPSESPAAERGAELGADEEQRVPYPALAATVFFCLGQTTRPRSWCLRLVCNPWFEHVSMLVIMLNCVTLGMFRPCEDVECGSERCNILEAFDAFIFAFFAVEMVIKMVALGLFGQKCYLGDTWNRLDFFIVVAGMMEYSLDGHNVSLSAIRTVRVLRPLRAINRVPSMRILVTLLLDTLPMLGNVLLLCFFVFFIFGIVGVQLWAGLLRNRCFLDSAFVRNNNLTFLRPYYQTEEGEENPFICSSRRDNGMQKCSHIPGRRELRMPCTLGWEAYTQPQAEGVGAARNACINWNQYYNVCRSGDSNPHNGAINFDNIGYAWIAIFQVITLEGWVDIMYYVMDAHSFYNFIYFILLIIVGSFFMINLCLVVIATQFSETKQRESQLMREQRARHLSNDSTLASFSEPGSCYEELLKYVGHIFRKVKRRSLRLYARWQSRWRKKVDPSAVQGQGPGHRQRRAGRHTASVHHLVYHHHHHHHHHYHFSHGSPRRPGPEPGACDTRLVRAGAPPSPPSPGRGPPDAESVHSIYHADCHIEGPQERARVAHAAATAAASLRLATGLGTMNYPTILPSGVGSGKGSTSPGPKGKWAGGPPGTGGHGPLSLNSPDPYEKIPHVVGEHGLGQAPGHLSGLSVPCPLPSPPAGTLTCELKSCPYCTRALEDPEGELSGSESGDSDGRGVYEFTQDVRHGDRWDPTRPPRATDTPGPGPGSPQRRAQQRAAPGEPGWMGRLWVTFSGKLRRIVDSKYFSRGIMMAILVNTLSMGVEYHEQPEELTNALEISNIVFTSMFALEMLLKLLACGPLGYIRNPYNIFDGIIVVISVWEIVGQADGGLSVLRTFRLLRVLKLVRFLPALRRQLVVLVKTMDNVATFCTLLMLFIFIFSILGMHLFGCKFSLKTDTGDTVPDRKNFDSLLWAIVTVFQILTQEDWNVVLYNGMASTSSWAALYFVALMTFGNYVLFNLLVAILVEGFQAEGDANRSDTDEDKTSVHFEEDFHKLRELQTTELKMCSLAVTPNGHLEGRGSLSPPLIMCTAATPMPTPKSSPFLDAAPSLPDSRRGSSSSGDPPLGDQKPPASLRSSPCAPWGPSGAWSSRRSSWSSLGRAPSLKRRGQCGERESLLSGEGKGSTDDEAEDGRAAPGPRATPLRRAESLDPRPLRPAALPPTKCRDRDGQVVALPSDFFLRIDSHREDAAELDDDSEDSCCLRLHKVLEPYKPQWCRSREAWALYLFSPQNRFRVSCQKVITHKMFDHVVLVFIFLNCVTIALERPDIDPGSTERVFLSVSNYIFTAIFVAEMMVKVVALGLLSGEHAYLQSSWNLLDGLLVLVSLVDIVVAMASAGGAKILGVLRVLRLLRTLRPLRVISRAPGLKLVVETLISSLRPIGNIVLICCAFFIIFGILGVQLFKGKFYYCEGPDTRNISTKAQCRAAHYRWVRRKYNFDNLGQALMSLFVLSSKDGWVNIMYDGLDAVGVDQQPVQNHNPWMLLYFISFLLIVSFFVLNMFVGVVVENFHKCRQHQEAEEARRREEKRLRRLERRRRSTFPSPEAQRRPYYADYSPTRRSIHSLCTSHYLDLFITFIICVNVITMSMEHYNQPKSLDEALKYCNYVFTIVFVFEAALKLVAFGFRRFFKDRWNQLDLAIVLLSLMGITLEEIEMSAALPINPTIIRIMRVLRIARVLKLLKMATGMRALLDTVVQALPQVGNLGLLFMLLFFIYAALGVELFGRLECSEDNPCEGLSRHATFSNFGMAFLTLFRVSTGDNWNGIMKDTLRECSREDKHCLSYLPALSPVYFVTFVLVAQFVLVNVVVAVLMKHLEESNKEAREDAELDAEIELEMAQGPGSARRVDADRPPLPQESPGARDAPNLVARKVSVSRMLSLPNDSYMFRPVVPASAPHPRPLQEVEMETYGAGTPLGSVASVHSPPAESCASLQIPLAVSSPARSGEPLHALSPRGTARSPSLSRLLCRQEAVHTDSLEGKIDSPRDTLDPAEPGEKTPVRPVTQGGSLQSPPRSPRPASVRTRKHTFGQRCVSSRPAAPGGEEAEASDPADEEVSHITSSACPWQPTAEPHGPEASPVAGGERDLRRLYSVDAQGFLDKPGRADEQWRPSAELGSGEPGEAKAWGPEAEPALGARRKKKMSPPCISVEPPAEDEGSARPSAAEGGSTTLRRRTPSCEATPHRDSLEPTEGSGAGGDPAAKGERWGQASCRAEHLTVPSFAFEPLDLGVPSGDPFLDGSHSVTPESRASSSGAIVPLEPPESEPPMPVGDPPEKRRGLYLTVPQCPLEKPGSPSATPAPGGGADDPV
CYP2C9 activ – human CYP2C9 activators, primary screen, biochemical, luminescence; Cytochrome P450 2C9 (Homo sapiens), P11712; recombinant CYP2C9, luciferin-H conversion; stronger effect = higher value; factor 1 = untreated enzyme, 0 = blocked; activation factor at 5 µM; hit rate 1.4% among 96,000;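 active = activation factor of 2 or more for CYP2C9 at a 5 µM dose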
CYP2C19 inh – blockers of cytochrome P450 2C19 activity – biochemical, luminescence, ADME assay, primary screen. P33261. CYP2C19 Supersomes, luciferin-H EGE luminescence, 30 min. inhibition, % at 5 µM. hit rate 21% among 96,000. AID 778, 2007;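 active = CYP2C19 inhibition above a set limit at 5 µM in the primary screen, cut at about 50% in these data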
CYP2C19 act – human CYP2C19 activators, primary screen, biochemical, luminescence. activation factor at 5 µM. Cytochrome P450 2C19 (Homo sapiens), P33261. recombinant CYP2C19, luciferin-H EGE luminescence; stronger effect = higher value; 0 = fully inhibited enzyme, 1 = untreated enzyme. AID 1025, 2008. 96,000 tested, under 10 active;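 active = activation factor of at least 2 at 5 µM in the primary screen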
CYP2C9 inh – blockers of cytochrome P450 2C9 activity – biochemical, luminescence, ADME assay, primary screen; hit rate 20% among 96,000; CYP2C9 Supersomes, luciferin-H conversion; P11712; inhibition, % at 5 µM;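 active = blocking of liver enzyme CYP2C9 beyond about 50% at 5 µM, limit read from the data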
Large screens that a line does not name were inactive.

CC(=NCCCn1ccnc1)c1c(-c2ccccc2)[nH]n(-c2nc3ccccc3s2)c1=O	CYP2C19 inh 99, CYP2C9 inh 98
O=C1C=CC[C@H](/C=C/C[C@@H](O)C[C@H](O)CCc2ccccc2)O1	none (no result: CYP2C9 activ, CYP2C19 inh, CYP2C19 act, CYP2C9 inh)
O=C(CN1CCOCC1)Nc1ccccc1C(=O)O	none
CN1CCN(c2nc(-c3ccccn3)nc3ccccc23)CC1	none
Cc1c(C(=O)COC(C)(C)C)[nH]c2ccccc12	CYP2C19 inh 55 (no result: Cav3 T inh)
CC(=O)Nc1ccc(S(=O)(=O)n2nc(C)cc2C)cc1	none
Cc1cc(NC(=O)c2ccco2)ncc1NC(=O)CCc1ccccc1	none
CCOC(=O)c1sc(NC(=O)CSc2n[nH]c(-c3ccc(Cl)cc3Cl)n2)c(C#N)c1C	CYP2C9 inh 76 (no result: Cav3 T inh)
CC(=O)C1=C(O)C(=O)N(CCNCCO)C1c1ccccc1 (stereo unspecified)	none
CC(=O)OC1CC(C)N(C(=O)c2ccccc2)c2ccc(C)cc21 (stereo unspecified)	CYP2C19 inh 85
CCOC(=O)c1ccccc1NS(=O)(=O)c1ccc(C)cc1	CYP2C19 inh 60
COc1cc(S(=O)(=O)NCc2cccnc2)ccc1F	CYP2C19 inh 83
COc1ccc(C2C(C#N)=C(N)Oc3cc(C)n(Cc4ccncc4)c(=O)c32)cc1 (stereo unspecified)	CYP2C19 inh 62, CYP2C9 inh 72
COC(=O)[C@@]1(Cc2ccc(OC)cc2)[C@H]2c3cc(C(=O)N4CCCC4)n(Cc4ccc(C)o4)c3C[C@H]2CN1C(=O)c1ccccc1	none (no result: CYP2C9 activ, CYP2C19 inh, CYP2C19 act, CYP2C9 inh)
c1cc(CNc2ccc(N3CCOCC3)cc2)ccn1	none
O=c1c2ccccc2nnn1CSc1nnc(-c2cccs2)n1Cc1ccccc1	none
Fc1cccc(Oc2nc3ccccc3n3cccc23)c1	none
Cc1nn(C)cc1C=NCCOCc1ccccc1	none
CCC(=O)N(Cc1cc2cc(C)c(C)cc2[nH]c1=O)C1CCCCC1	CYP2C19 inh 81, CYP2C9 inh 69
CCOC(=O)c1[nH]c2ccc(C)cc2c1N=CN(CC)CC	none
COc1ccc(Cc2nc(-c3ccc(-n4cccc4)cc3)no2)cc1OC	none
COc1ccccc1NC(=O)C1CCCN(S(=O)(=O)c2cccc3nsnc23)C1 (stereo unspecified)	CYP2C19 inh 72, CYP2C9 inh 71
CCCN1Cc2cccc(C(=O)Nc3ccc4c(c3)OCCO4)c2C1=O	CYP2C19 inh 80.9, CYP2C9 inh 92.0
Cc1cc(C)c(-c2cc(NC(=O)CSc3nncn3C)n(-c3ccccc3)n2)cc1C	none
CC1CN(S(=O)(=O)c2cccc(C(=O)OCC(=O)c3cccs3)c2)CC(C)O1 (stereo unspecified)	none
COc1cccc(C2(CSc3nnc(-c4cc(OC)c(OC)c(OC)c4)o3)OCCO2)c1	CYP2C19 inh 84 (no result: Cav3 T inh)
O=C(CCc1nc(-c2ccccc2F)no1)NCCc1ccccc1Cl	Cav3 T inh -7.8, CYP2C19 inh 80, CYP2C9 inh 56
Cc1nn(-c2ccccc2)c2sc(C(=O)N(CC(=O)NC3CCCC3)Cc3ccco3)cc12	CYP2C19 inh 71.6, CYP2C9 inh 69.7
O=C(CSc1nnc(-c2ccccc2O)o1)N1CCc2ccccc2C1	CYP2C19 inh 63
O=C(Cn1ncc2c1-c1ccccc1OC2)Nc1ccc(S(=O)(=O)N2CCCCC2)cc1	CYP2C9 inh 68.2
CN1C(=S)SC(C)(C)C1(C)NO (stereo unspecified)	none (no result: Cav3 T inh)
COc1ccc(OCC(O)CN2CCCCCC2)cc1 (stereo unspecified)	none (no result: CYP2C9 activ, CYP2C19 inh, CYP2C19 act, CYP2C9 inh)
Cc1nc(N2CCN(Cc3ccc4c(c3)OCO4)CC2)nc2c1C(=O)CC(c1ccco1)C2 (stereo unspecified)	CYP2C19 inh 73, CYP2C9 inh 88
Cc1cccc(OCCOC(=O)C2CCN(S(=O)(=O)c3cccs3)CC2)c1	CYP2C9 inh 65
CCOc1cc(-c2nc(-c3ccc(OC)cc3)no2)cc(OCC)c1OCC	none
Cn1c(=O)cc(N)n(Cc2ccccc2)c1=O	none (no result: CYP2C9 activ, CYP2C19 inh, CYP2C19 act, CYP2C9 inh)
CCOc1ccccc1C1CC(c2ccc(Br)cc2)Nc2nc(N)nn21 (stereo unspecified)	CYP2C19 inh 64
COc1ccc(C(=O)CC(Nc2ccc([N+](=O)[O-])cc2)c2ccc(OC)cc2)cc1 (stereo unspecified)	CYP2C9 inh 68.2
COc1ccc(-n2c(Cc3cccn3C)nnc2SCC(=O)Nc2nc(C)cs2)cc1	none (no result: Cav3 T inh)
CC1CCCC(N2CCN(C(=O)c3cccc(F)c3)CC2)C1 (stereo unspecified)	CYP2C19 inh 88.7
CCc1nn2cc(-c3ccccc3)nc2s1	CYP2C19 inh 88, CYP2C9 inh 59
O=C(OCn1nnc2ccccc2c1=O)c1cc2ccccc2o1	none (no result: CYP2C9 activ, CYP2C19 inh, CYP2C19 act, CYP2C9 inh)
Cc1nc2c(cnn2-c2ccccc2Cl)c(=O)n1-c1ccc(C(C)C)cc1	Cav3 T inh -6.22
FC(F)(F)c1cc(-c2ccc(Cl)cc2)nc2ncnn12	none
CC(C)c1nc(=S)c2ccccc2[nH]1	CYP2C19 inh 62.7, CYP2C9 inh 52.7
Cn1cc(-c2nnc(-c3ccccc3)o2)c2ccccc21	CYP2C9 activ 2.4
CCOC(=O)c1cc2occc2n1Cc1c(F)cccc1Cl	none
COc1ccc(-c2cc(C3CC3)nc3sc(C#N)c(N)c23)cc1	CYP2C19 inh 57.2, CYP2C9 inh 58.8
COc1cccc(CN2C(=O)[C@@H]3Cc4c([nH]c5ccccc45)C(C)(C)N3C2=O)c1	none (no result: CYP2C9 activ, CYP2C19 inh, CYP2C19 act, CYP2C9 inh)
O=C(Nc1cccc(F)c1)c1cccnc1N1CCOCC1	none
O=C(Cn1ncn2c(cc3ccccc32)c1=O)NCc1ccco1	CYP2C19 inh 62
COc1ccc(OC)c(S(=O)(=O)N(C)CC(=O)Nc2cc(Cl)ccc2OC)c1	none (no result: CYP2C9 activ, CYP2C19 inh, CYP2C19 act, CYP2C9 inh)
COc1cc(/C=C2/C(=O)N=C(N)N2C)cc(OC)c1OC	none
CC(C)C[C@H]1C(=O)N2CCC[C@H]2[C@]2(O)O[C@](NC(=O)[C@@H]3C=C4c5cccc6[nH]c(Br)c(c56)CC4N(C)C3)(C(C)C)C(=O)N12 (stereo partly specified)	Cav3 T inh -4.8 (no result: CYP2C9 activ, CYP2C19 inh, CYP2C19 act, CYP2C9 inh)
N#Cc1nc(Cc2cccc3ccccc23)oc1NCC1CCCO1 (stereo unspecified)	CYP2C19 inh 83.6, CYP2C9 inh 71.8
O=C(Nc1cnn(Cc2ccc(Cl)c(Cl)c2)c1)C12CC3CC(CC(C3)C1)C2	none (no result: CYP2C9 activ, CYP2C19 inh, CYP2C19 act, CYP2C9 inh)
O=c1cc(-c2ccc(O)cc2)oc2ccccc12	none (no result: CYP2C9 activ, CYP2C19 inh, CYP2C19 act, CYP2C9 inh)
Cc1ccc(C2CC(=O)NC(SCc3ccccc3)=C2C#N)o1 (stereo unspecified)	CYP2C9 inh 53
Cc1ccc(CC2CC(=O)N(c3ccc(Cl)cn3)C2=O)cc1 (stereo unspecified)	CYP2C19 inh 58
Cc1cc(Cl)ccc1OC(C)C(=O)NCCCCc1ccccc1 (stereo unspecified)	CYP2C9 inh 56
O=C(Nc1nccs1)c1ccc(CSc2nnnn2-c2ccccc2)cc1	CYP2C19 inh 92, CYP2C9 inh 92
CC1(C)C(=O)C2(CCCCC2)C(=O)OC1c1ccc(O)cc1 (stereo unspecified)	CYP2C19 inh 77, CYP2C9 inh 60
CC1=C(C(=O)OCC2CCCO2)C(c2ccc(C)o2)C2=C(CC(c3ccc(F)cc3)CC2=O)N1 (stereo unspecified)	none
COc1ccc(COC[C@H](C)[C@H](O)[C@@H](C)[C@H]2OC(=O)[C@@H]2C)cc1	none (no result: CYP2C9 activ, CYP2C19 inh, CYP2C19 act, CYP2C9 inh)
CCOC(=O)c1c(C)[nH]c2cc(Br)c(O)cc12	CYP2C19 inh 68.2, CYP2C9 inh 68.4
CN1CCN(C(=O)c2ccc(COc3ccc(Cl)cc3Cl)cc2)CC1	none
COc1cc(NS(=O)(=O)c2ccc(NC(=O)C34CC5CC(CC(C5)C3)C4)cc2)ncn1	none
